High-throughput results deposited in PubChem BioAssay by The Scripps Research Institute Molecular Screening Center.
TTR transcr act: increases transthyretin transcription; 1.3% of 92,000 active; SH-SY5Y TTR promoter Gaussia luciferase, luminescence; 100% = recombinant luciferase protein wells; activation, % at 16.7 µM;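 active = activation above the mean of all tested compounds plus 3 SD, cut at about 9.5% in these data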;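 also: cells exposed to compounds for one day before reading; 0% = median of all test compound wells on the plate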
TTR inh HuH7: counter-screen for TTR activators: TTR transcription inhibitors in HuH7 cells; shares compounds with TTR transcr act; inhibition, % at 16.7 µM; HuH7 TTR promoter-Gaussia luciferase reporter, luminescence; 4% of 1,100 active;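 active = average inhibition above the solvent-only control wells' mean plus 3 SD, cut at about 15% in these data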;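 also: 0% = cells with DMSO only and 100% = cells with inhibitor control FD; inhibitors lower well luminescence so higher value means more inhibition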
TTR act confirm: human TTR transcription activation, confirmation. shares compounds with TTR transcr act. SHSY5Y TTR promoter Gaussia luciferase, luminescence; 100% = purified Lucia enzyme wells, no cells. activation, % at 16.7 µM. 1,100 tested, under 10 active. AID 1117280;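 active = mean activation above a set limit taken from the earlier primary screen, cut at about 11% in these data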;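 also: 0% = DMSO-treated cells and 100% = recombinant Lucia luciferase without cells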
* marks the source's active call; other numbers are inactive results. Many of the other results were omitted from the sample, so hits are more common in it than they were.

SMILES	TTR transcr act	others
FC(F)(F)c1ccccc1Cn1ccc2ccc(-c3ccc4ccn(Cc5ccccc5C(F)(F)F)c4c3)cc21	18.2*	TTR inh HuH7=-6.1;TTR act confirm=-0.4
COc1ccccc1NC(=O)CCC(=O)c1ccc(-c2ccccc2)cc1	-2.9
COCCCN1C(=O)C(CC(=O)NCc2cccc3ccccc23)CC(C(=O)N(C(C)C)C(C)C)=C1C (configuration not stated)	-0.6
CCCC[C@@H]1C=C(C(=O)O)[C@H](c2ccc(C#N)cc2)N1S(=O)(=O)c1ccc(C)cc1	-1.7
CCCCN1CCS(=O)(=O)N(Cc2cn(Cc3ccc(C)cc3)nn2)C(C(=O)OC)C1 (configuration not stated)	-1.0
C/C(=N/NC(=O)CN1CCN(S(=O)(=O)c2ccc(C)cc2)CC1)c1cccc(O)c1	0.3
Cc1ccc2c(c1)nnn2C1CCN(C(=O)NCc2ccccc2)CC1	9.7*	TTR inh HuH7=6.1;TTR act confirm=-0.8
O=C(c1cccc(C(F)(F)F)c1)N1CCC(=O)N(C(CO)Cc2ccccc2)CC1 (configuration not stated)	1.2
O=C(COC(=O)COc1ccccc1)Nc1ccc2c(c1)OCCO2	-1.4
CCCCCCCCN1C(=O)[C@@H](CC(=O)N2CCCC2)C[C@@]2(C(=O)OC)C1=C[C@H](C(C)C)O[C@@H]2C1CC1	-1.8
O=S1(=O)c2c(cccc2N2CCC[C@H]2CO)O[C@@H]2CCN1C2	1.3
Cc1cc(NC(=O)c2cccc(F)c2)no1	8.5
COc1ccc(C(=O)NCCCN(C)CCCNC(=O)c2ccc(OC)cc2)cc1	-1.1
Cc1ccc(S(=O)(=O)N2CC(O)CC2C(=O)NCc2ccc3c(c2)OCO3)cc1 (configuration not stated)	14.5*	TTR inh HuH7=-4.2;TTR act confirm=-0.6
COc1cc(/C=C2/C(=N)N3OC(C)=CC3=NC2=O)ccc1OCCOc1ccc(C)cc1	1.8
COc1ccc(Oc2c(Cl)cnn(-c3ccc(C(C)C)c(C)c3)c2=O)cc1	1.3
O=C(NCc1ccccc1)NC12CC3CC(CC(C3)C1)C2	5.5
COc1cc(C2NC(=O)NC(C)=C2C(=O)OCC2CCCCC2)cc(Cl)c1O (configuration not stated)	0.1
O=C(CO/N=C/c1c(Cl)cccc1Cl)NNC(=O)c1ccc(Cl)cc1	10.5*	TTR inh HuH7=-15.8;TTR act confirm=0.2
O=C(Cn1nc(C(F)(F)F)c2c1CCCC2)NCc1ccco1	14.5*	TTR inh HuH7=-22.5;TTR act confirm=-0.5
CN(C(=O)[C@@H](C1CC1)[C@@H](O)c1ccc2ccccc2c1)c1ccccc1	-0.9
CC1CNC(=S)N(c2ccc(F)cc2)C1=O (configuration not stated)	-0.6
COC(CNC(=O)[C@H](Cc1c[nH]c2ccccc12)NC1(C(=O)NC(c2ccccc2)c2ccccc2)CCCCC1)OC	-2.8
CCOC(=O)c1c(CN2CCCCC2)oc2ccc(OC)cc12	-1.0
CN1CCN(C2CN(Cc3ccccc3)S(=O)(=O)C2)CC1 (configuration not stated)	8.3
SMILES	TTR transcr act	others
CCCCN(CCCC)CCCNC(=O)Cn1cc(C)c(=O)[nH]c1=O	1.6
Cc1cc2nc3c(nc2cc1C)CCCC3	-1.0
C=CCOc1ccc(/C=C2\SC(=S)N(C(C(=O)O)c3ccccc3)C2=O)cc1 (configuration not stated)	0.3
COc1ccc(CCn2c(=S)[nH]c3cc(C(=O)N4CCOCC4)ccc3c2=O)cc1OC	-0.8
O=C1CCC[C@H]2Cc3nc4cccc(Cl)c4cc3C[C@]23CCCN13	-0.5
COc1ccc(CC2CCN(c3ncnc4sccc34)CC2)cc1	-3.7
Cn1c(N)c(C(=O)COC(=O)c2ccc(Cl)c(S(=O)(=O)N3CCCC3)c2)c(=O)n(C)c1=O	-1.1
O=C(CNC(=O)c1ccccc1)NCC(c1ccco1)N1CCCC1 (configuration not stated)	13.3*	TTR inh HuH7=-12.2;TTR act confirm=1.0
CCOCCCNC(=O)CN1C(=O)COc2ccc(S(=O)(=O)N3CCCC3)cc21	11.4*	TTR inh HuH7=-11.8;TTR act confirm=-0.1
COc1ccccc1NC(=O)c1cc(-c2ccc(OC)c(OC)c2)nc2ccccc12	-1.6
C[C@H]1[C@@H](OC(=O)Nc2ccccc2Cl)CC[C@@]23CCCN2C(=O)CCC[C@@H]13	1.4
O=C(Nc1cc(Cl)ccc1N1CCOCC1)c1ccc2c(c1)OCCO2	0.2
O=C(O)COCC(=O)Nc1ccc(OCCc2ccccc2)cc1	6.2
CCCC1CCC2(CCCN2CCOC(=O)Nc2cccc(Cl)c2)CC1 (configuration not stated)	-1.4
COc1ccc(-c2cc(=O)oc3cc(OCC(C)=O)ccc23)cc1	0.2
COC(=O)[C@@]12CCCCC3=C1N(CCC3)C(=O)[C@H]2CC(=O)NCc1cccc(C(F)(F)F)c1	1.1
COC(=O)c1[nH]c2cccc(OC)c2c1NC(=O)CCN1CCN(c2ccccc2F)CC1	-3.5
CCCN1C(=O)C(=O)c2cc(Cl)ccc21	-2.3
CCOc1cc(C2NC(=O)NC(C)=C2C(=O)OC(C)CC)cc(Br)c1O (configuration not stated)	2.4
O=C(c1ccc2ccccc2c1O)N1CCCCC1	0.0
C[C@H](CO)N1C[C@H](C)[C@H](CN(C)S(=O)(=O)c2ccc3ccccc3c2)OCc2cnnn2CCCC1=O	0.6
O=C(COc1ccccc1)Nc1ccc(-c2nnc(-c3ccco3)o2)cc1	19.1*	TTR inh HuH7=-1.4;TTR act confirm=-0.7
CCc1ccc(N(CC(=O)N2CCCCCC2)S(C)(=O)=O)cc1	-0.6
O=S1(=O)CC(N2CCC(Cc3ccccc3)CC2)CN1Cc1ccc(F)cc1 (configuration not stated)	-1.8
O=C(CSc1nnc(Cc2ccccc2)o1)N1CCc2ccccc21	0.4
SMILES	TTR transcr act	others
Cc1ccc(-c2nn(-c3ccccc3)cc2NC(=O)c2ccccc2)cc1	13.0*	TTR inh HuH7=1.3;TTR act confirm=-1.5
O=C(O)CC/C(=N/NC(=O)c1cccs1)c1ccccc1	-0.7
COC(=O)[C@H](CCSC)NC(=O)NCCc1ccc(F)cc1	1.3
Cc1cccc(C)c1NC(=O)CNC(=O)C(C)NC(C)c1ccccc1Br (configuration not stated)	1.4
CCOC(=O)Cn1c(=O)oc2cc(S(=O)(=O)NC(C)(C)CC)ccc21	0.3
CCOc1ccc(CCNC(=O)c2c(C)nn(-c3ccccc3)c2Cl)cc1OCC	12.3*	TTR inh HuH7=-15.8;TTR act confirm=-0.3
CN(CCc1ccccc1)C(=O)c1ccc(NC(=O)Cc2cccc(NC(=O)C3CCN(C(=O)C4CCCCC4)CC3)c2)cc1	11.3*	TTR inh HuH7=-14.1;TTR act confirm=1.3
O=C(NC12CC3CC(CC(C3)C1)C2)c1cc(F)c(F)cc1Cl	-0.2
CCOC(=O)[C@]12CCCC=C1N(Cc1ccc(OC)cc1)C(=O)[C@@H]2CC(=O)N1CCCC1	0.2
CC1(C)CC(=O)C(C=NCCN2CCN(C(=O)c3ccccc3)CC2)=C(O)C1	1.9
O=C(OCC#CCSc1nnc(-c2cccc3ccccc23)o1)c1ccsc1	-0.7
Cc1cccc(CSc2nnc(NC(=O)c3ccco3)s2)c1	1.9
CCOc1ccc(NC(=O)Cn2nnc(C(=O)NCc3cccs3)c2N)cc1	20.8*	TTR inh HuH7=-6.5;TTR act confirm=-0.8
C[n+]1cc(C(O)(c2ccccc2)c2ccccc2)n2ccccc21	-0.1
COc1ccc(C(=O)NC2CCCc3c2cnn3-c2cc(F)cc(F)c2)c(OC)c1OC (configuration not stated)	12.6*	TTR inh HuH7=29.0*;TTR act confirm=-0.8
Cn1c(=O)c2c(nc(CN3CCN(C(=O)c4ccco4)CC3)n2CCCO)n(C)c1=O	2.0
COC(=O)C1=C(N)Oc2cc(C)n(Cc3cccnc3)c(=O)c2C1c1ccc(OC)c(OC)c1 (configuration not stated)	18.0*	TTR inh HuH7=-8.7;TTR act confirm=0.2
